In the supplement of paper PMC10681739:

These sequences were tested against T1, ETS1 (UniProt P14921) (assay: ETS1 binding intensity (PBM fluorescence) in presence of RUNX1, normalised to ETS1-only experiment (arbitrary fluorescence units); higher = stronger binding). Conditions: ETS1 concentration 1 nM; RUNX1 concentration 25 nM.
T1 sequence: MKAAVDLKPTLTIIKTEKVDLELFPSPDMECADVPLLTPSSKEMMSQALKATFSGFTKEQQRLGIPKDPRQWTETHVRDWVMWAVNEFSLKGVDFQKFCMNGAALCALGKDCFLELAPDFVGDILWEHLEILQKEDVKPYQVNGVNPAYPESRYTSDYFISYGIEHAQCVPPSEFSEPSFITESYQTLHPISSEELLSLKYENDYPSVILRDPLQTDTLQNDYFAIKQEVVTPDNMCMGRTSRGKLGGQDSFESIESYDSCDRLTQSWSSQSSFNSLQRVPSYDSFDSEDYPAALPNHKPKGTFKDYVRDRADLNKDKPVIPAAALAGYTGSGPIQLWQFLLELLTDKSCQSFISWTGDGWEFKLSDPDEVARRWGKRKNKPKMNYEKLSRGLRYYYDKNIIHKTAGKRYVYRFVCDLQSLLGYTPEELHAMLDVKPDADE
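Wherever RUNX1 binding intensity (PBM fluorescence) in presence of ETS1, normalised to RUNX1-only experiment is given: Full-length recombinant human ETS1 or RUNX1 bound to double-stranded 36-bp genomic probes on microarrays, detected by protein-specific primary antibody and Alexa488 secondary, spot fluorescence as median of four replicate spots.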

Row | Sequence | ETS1 binding intensity
1 | GTCTTTCACTCCACTTCCGCCCCCACAAAACATACA | 3620
2 | GACTGGTTTCCTGGTTTTGATGTGGTTTAGAGAAAA | 630
3 | CTTTAAGGAGGCGGAAAAGTTAACCGCGATGGGCAG | 1430
4 | GAGACTTTCGCTTCCGGCTGCCGCAGGCGCTTCGCT | 1700
5 | GACTCCCTCAGCGGATGCGGGTGCTGCTGCTGCTGC | 1400
6 | GGCTGCAGGAAGTGGGAAGGTGTGGCTTTGAGTCTC | 2460
7 | AAAGTAGGTCCGGTCCGCGGGTGCGGTCGGGCATGC | 545
8 | AGGCTCATTTCCTGTTTTCATGTGGTTTAGAGAAAA | 5130
9 | GCCACACAGGCAGGAAAGCCACAGCCCACGTCTCCG | 378
10 | AGCGGCTGCACAGGAAGTTGGTTTTCACAAAGGCAA | 6650
11 | TTTCTGACTTCCTGTGTGCTTCAGAAACCTCAATGA | 2570
12 | GACCTGCCTTCCGGCCTCCGTCACATGACCGCACAG | 1210
13 | CCCGCTGTCACTTCCTGCTTCCCTCCCGCACACGTG | 2310
14 | ACAGATAGTGATATCCTGTGGTCAATTCCCTCCCCT | 951
15 | GAGGGCTGCTTCCTGCTCTGTGGAGGCCGCAGCGGG | 594
16 | CCAACACAGGAAATAATTTGAAACCACAATCAGAAA | 4460
17 | ACGGTGTGTCTCATTTCCTGTGGGTAACAGGCACCA | 3240
18 | TAACTACTTCCTTTTACTATCTACCACAATTTAATT | 510
19 | TCAAGAAAACAGGAAACTCTCAAAACCAAGTTCTGA | 1830
20 | TGGAAGGCCGGAAAAGGTTTACCACCACACTCCGGT | 3690

Row | Sequence | ETS1 binding intensity
21 | CAGTGACAGGAAGTGGTTCAGCGGTTGTTTAGGGCT | 9430
22 | GACATCCAGGAAGTGGTGAGAAACCACGTGTGTGTT | 4150
23 | AATGGGCTTGGTTTCCTGTGGGTTTGTAGCTTTGTA | 685
24 | GCAGGCGGAGCTTGAGGAAACCGCAGATAAGTTTTT | 2510
25 | CTCCAGGGACAACCCGGAAACCACATTGCCCAGCGT | 6990
26 | TGTCCGCACCCCACTTCCGCCCCGCAGAGGGCAACG | 3480
27 | ACAGACCAGGGGATTTCCTGTGGGTGGAGTCCTCAG | 771
28 | CCCACTTCCTGTCTGCTTCCCTCCACCGCTCAGACC | 2650
29 | AGGCAGCACAGGAAGTTATAACCACATGTACACTTG | 11900
30 | TTGGTCAGGATGTGGCTGAAGAAGCCACAAGAAAAA | 943
31 | AGTTGTGTTTTAGGATGTGGTCAAAGCCCAACAGAG | 2150
32 | TTCGGATTCCCGGAAGAACCCGCAGCAGCTCCCAGG | 1020
33 | CCGAGCTTAACGACATCCTGCGGCTCAGCGTGGAGG | 471
34 | TCTCTACTTCCCATTATTTCTGTGGTTAATTTCACC | 986
35 | GCCTGTCGCAGGAACGGAAGTGGTTACGGCCCTAGT | 19800
36 | ACCCCGGAAGTGTGGGCGCGGCTGCGGTTTAACCCG | 15900
37 | TGTTTTCGCTCTTCCTGGCCTTGCGGGCAGCCAGGA | 783
38 | CCCTGAGCACTTCCCCGTAAGGCTGCGGTGCACGGG | 460
39 | AGCACCCGGAAGTCGGAGCTGCGCACGCACCGCGGG | 1910
40 | GGGGCTCCGCAGGAAGTAGGGCTCCCACAACTTTGC | 2310

These sequences were tested against RUNX1 (UniProt Q01196) (assay: RUNX1 binding intensity (PBM fluorescence) in presence of ETS1, normalised to RUNX1-only experiment (arbitrary fluorescence units); higher = stronger binding). Conditions: RUNX1 concentration 2 nM; ETS1 concentration 25 nM.
Protocol: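 Cooperative gcPBM on 36-bp genomic probes with neighbouring ETS1 and RUNX1 sites. Recombinant human RUNX1 (2 nM) was incubated alone or with ETS1 (25 nM) and detected with anti-RUNX1 antibody plus Alexa488 secondary. Values are medians over 4 replicate spots; the RUNX1+ETS1 data were normalised to the RUNX1-only data. The probes sit in constant array flanks that are not printed.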

RUNX1, sequence (Q01196 whole entry): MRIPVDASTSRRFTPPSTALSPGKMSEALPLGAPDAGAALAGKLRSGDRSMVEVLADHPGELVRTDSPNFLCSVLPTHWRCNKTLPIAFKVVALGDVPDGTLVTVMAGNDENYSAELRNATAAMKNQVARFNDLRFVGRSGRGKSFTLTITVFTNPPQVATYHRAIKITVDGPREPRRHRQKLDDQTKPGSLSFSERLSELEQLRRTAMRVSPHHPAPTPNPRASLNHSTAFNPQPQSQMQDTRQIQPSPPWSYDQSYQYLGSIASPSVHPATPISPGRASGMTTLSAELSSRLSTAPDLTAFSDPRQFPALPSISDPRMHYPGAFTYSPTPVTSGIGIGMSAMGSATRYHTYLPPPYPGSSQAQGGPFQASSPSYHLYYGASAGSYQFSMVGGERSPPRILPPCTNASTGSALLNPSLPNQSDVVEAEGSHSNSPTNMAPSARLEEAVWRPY

Row | Sequence | RUNX1 binding intensity
41 | GTCTTTCACTCCACTTCCGCCCCCACAAAACATACA | 6600
42 | GACTGGTTTCCTGGTTTTGATGTGGTTTAGAGAAAA | 2170
43 | CTTTAAGGAGGCGGAAAAGTTAACCGCGATGGGCAG | 1050
44 | GAGACTTTCGCTTCCGGCTGCCGCAGGCGCTTCGCT | 1550
45 | GACTCCCTCAGCGGATGCGGGTGCTGCTGCTGCTGC | 1250
46 | GGCTGCAGGAAGTGGGAAGGTGTGGCTTTGAGTCTC | 1820
47 | AAAGTAGGTCCGGTCCGCGGGTGCGGTCGGGCATGC | 878
48 | AGGCTCATTTCCTGTTTTCATGTGGTTTAGAGAAAA | 3930
49 | GCCACACAGGCAGGAAAGCCACAGCCCACGTCTCCG | 885
50 | AGCGGCTGCACAGGAAGTTGGTTTTCACAAAGGCAA | 1190
51 | TTTCTGACTTCCTGTGTGCTTCAGAAACCTCAATGA | 2110
52 | GACCTGCCTTCCGGCCTCCGTCACATGACCGCACAG | 2000
53 | CCCGCTGTCACTTCCTGCTTCCCTCCCGCACACGTG | 3690
54 | ACAGATAGTGATATCCTGTGGTCAATTCCCTCCCCT | 2280
55 | GAGGGCTGCTTCCTGCTCTGTGGAGGCCGCAGCGGG | 1270
56 | CCAACACAGGAAATAATTTGAAACCACAATCAGAAA | 3290
57 | ACGGTGTGTCTCATTTCCTGTGGGTAACAGGCACCA | 1720
58 | TAACTACTTCCTTTTACTATCTACCACAATTTAATT | 2810
59 | TCAAGAAAACAGGAAACTCTCAAAACCAAGTTCTGA | 931
60 | TGGAAGGCCGGAAAAGGTTTACCACCACACTCCGGT | 1320

Row | Sequence | RUNX1 binding intensity
61 | CAGTGACAGGAAGTGGTTCAGCGGTTGTTTAGGGCT | 3830
62 | GACATCCAGGAAGTGGTGAGAAACCACGTGTGTGTT | 3070
63 | AATGGGCTTGGTTTCCTGTGGGTTTGTAGCTTTGTA | 2120
64 | GCAGGCGGAGCTTGAGGAAACCGCAGATAAGTTTTT | 10200
65 | CTCCAGGGACAACCCGGAAACCACATTGCCCAGCGT | 1500
66 | TGTCCGCACCCCACTTCCGCCCCGCAGAGGGCAACG | 3130
67 | ACAGACCAGGGGATTTCCTGTGGGTGGAGTCCTCAG | 1500
68 | CCCACTTCCTGTCTGCTTCCCTCCACCGCTCAGACC | 4290
69 | AGGCAGCACAGGAAGTTATAACCACATGTACACTTG | 1960
70 | TTGGTCAGGATGTGGCTGAAGAAGCCACAAGAAAAA | 1130
71 | AGTTGTGTTTTAGGATGTGGTCAAAGCCCAACAGAG | 1090
72 | TTCGGATTCCCGGAAGAACCCGCAGCAGCTCCCAGG | 1190
73 | CCGAGCTTAACGACATCCTGCGGCTCAGCGTGGAGG | 1190
74 | TCTCTACTTCCCATTATTTCTGTGGTTAATTTCACC | 13500
75 | GCCTGTCGCAGGAACGGAAGTGGTTACGGCCCTAGT | 3500
76 | ACCCCGGAAGTGTGGGCGCGGCTGCGGTTTAACCCG | 8200
77 | TGTTTTCGCTCTTCCTGGCCTTGCGGGCAGCCAGGA | 1510
78 | CCCTGAGCACTTCCCCGTAAGGCTGCGGTGCACGGG | 844
79 | AGCACCCGGAAGTCGGAGCTGCGCACGCACCGCGGG | 1210
80 | GGGGCTCCGCAGGAAGTAGGGCTCCCACAACTTTGC | 1040
